Holding throughout (assay): log2 fold change, soluble protein after heating vs DMSO (PISA); higher = thermal stabilisation; K562 lysate, 10 uM; active = over 0.2 and 3.5 SD of the protein, either way, in both replicates (recomputed)
Compound in test [1]: NCC(=O)Nc1ccc(-n2nc(C(F)(F)F)cc2-c2ccc3c(ccc4ccccc43)c2)cc1
An outline of the steps:
(§1)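 Dounce homogenisation of K562 pellets in PBS pH 7.4 with 1 mM MgCl2 produced a crude extract, used at 1 mg/mL protein. Exposure to 10 μM compound lasted 30 min, and aliquots were then heated for 3 min across 48°C-58°C, pooled and brought to 0.5% NP-40 at 4°C. The supernatant after 21,000xg for 90 min was quantified by TMTpro 16plex LC-MS/MS with channel sums equalised. Duplicate values are given as log-two fold change in thermal stability relative to solvent controls.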

Compound in the next test: O=C(CCCCCCC(=O)Nc1ccccc1)NO [vorinostat]
An outline of the steps:
as §1

Compound in a further test: O=C(O)c1ccc2c(c1)nc(Nc1cccc(Cl)c1)c1ccncc12 [silmitasertib]
The essentials:
as §1

Compound in test [2]: O=C1NC(=O)C(c2cnc3ccccn23)=C1c1cn2c3c(cc(F)cc13)CN(C(=O)N1CCCCC1)CC2
An outline of the steps: as §1

Compound in another test: c1cn2cc(-c3ccc4cn[nH]c4c3)nc(Nc3ccc(N4CCOCC4)cc3)c2n1 [entospletinib]
An outline of the steps:
as §1

Of roughly 8,800 targets only a part is listed; those with a hit were picked by preference. About 0.5% of all pairs of compound and target were hits.

UniProt Q15004, sequence (Q15004 whole entry, looked up): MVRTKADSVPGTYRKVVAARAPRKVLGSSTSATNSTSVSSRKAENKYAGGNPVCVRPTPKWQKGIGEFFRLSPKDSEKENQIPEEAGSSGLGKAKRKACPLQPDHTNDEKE
UniProt Q15054, sequence (Q15054 whole entry, looked up): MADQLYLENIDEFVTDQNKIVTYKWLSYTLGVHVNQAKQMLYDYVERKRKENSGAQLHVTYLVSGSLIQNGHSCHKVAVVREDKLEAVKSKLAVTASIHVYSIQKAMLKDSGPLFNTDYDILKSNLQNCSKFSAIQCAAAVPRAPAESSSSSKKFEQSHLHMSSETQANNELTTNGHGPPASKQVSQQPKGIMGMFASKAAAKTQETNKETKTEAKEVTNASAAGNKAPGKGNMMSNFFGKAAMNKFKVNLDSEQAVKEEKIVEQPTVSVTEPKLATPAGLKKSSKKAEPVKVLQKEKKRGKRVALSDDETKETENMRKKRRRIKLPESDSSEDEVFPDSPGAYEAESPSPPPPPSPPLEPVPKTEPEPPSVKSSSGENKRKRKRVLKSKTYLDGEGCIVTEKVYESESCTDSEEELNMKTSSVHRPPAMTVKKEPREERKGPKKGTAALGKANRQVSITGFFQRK
UniProt P05771, sequence (P05771 whole entry, looked up): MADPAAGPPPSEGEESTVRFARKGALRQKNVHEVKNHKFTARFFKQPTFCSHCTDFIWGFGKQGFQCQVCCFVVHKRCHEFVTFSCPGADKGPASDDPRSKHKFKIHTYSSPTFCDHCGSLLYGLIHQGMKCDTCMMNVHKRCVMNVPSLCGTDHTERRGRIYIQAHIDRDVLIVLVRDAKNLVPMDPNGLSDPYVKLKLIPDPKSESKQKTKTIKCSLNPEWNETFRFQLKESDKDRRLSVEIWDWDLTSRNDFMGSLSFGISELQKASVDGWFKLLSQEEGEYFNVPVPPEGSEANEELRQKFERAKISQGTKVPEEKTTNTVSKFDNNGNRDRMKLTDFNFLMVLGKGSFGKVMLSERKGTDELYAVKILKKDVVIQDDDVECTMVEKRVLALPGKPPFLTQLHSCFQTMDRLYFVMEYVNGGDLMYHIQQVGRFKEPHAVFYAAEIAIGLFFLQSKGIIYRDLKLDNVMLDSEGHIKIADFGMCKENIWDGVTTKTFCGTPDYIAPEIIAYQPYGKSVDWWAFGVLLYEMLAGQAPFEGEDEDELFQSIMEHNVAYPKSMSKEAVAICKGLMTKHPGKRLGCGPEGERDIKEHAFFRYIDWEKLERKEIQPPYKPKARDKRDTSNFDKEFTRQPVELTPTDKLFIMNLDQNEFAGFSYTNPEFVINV
UniProt Q8IZ21, sequence (Q8IZ21 whole entry, looked up): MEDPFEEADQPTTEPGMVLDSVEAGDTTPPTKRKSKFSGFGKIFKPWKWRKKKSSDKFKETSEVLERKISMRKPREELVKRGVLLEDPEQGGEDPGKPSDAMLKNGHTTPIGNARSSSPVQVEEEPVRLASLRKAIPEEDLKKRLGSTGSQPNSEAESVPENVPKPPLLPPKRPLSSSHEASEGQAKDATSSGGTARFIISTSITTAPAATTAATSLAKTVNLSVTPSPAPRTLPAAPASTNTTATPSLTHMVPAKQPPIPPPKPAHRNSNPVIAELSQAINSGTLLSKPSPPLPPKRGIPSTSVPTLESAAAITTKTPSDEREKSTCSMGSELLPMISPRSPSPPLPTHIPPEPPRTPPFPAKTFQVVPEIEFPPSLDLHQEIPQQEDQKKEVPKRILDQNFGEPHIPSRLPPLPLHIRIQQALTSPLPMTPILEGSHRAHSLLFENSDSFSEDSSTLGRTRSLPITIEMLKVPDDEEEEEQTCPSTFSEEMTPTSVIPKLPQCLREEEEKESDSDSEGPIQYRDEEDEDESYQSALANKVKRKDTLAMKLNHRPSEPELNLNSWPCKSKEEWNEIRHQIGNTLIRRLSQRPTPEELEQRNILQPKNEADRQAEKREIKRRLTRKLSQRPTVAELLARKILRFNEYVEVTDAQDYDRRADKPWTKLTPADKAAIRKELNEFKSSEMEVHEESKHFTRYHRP
UniProt P18031, sequence (P18031 whole entry, looked up): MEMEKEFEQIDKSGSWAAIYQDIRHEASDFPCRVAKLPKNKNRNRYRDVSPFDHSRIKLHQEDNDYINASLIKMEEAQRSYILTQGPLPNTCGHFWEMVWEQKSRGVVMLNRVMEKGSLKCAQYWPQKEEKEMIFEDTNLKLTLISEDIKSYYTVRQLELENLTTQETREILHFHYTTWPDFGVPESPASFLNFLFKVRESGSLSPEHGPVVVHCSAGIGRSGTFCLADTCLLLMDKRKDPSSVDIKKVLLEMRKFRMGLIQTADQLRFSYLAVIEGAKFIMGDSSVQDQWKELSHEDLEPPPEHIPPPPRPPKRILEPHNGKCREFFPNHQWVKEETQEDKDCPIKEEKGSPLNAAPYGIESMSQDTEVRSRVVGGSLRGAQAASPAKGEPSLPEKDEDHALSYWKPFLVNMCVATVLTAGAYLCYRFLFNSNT
UniProt O43175, sequence (O43175 whole entry, looked up): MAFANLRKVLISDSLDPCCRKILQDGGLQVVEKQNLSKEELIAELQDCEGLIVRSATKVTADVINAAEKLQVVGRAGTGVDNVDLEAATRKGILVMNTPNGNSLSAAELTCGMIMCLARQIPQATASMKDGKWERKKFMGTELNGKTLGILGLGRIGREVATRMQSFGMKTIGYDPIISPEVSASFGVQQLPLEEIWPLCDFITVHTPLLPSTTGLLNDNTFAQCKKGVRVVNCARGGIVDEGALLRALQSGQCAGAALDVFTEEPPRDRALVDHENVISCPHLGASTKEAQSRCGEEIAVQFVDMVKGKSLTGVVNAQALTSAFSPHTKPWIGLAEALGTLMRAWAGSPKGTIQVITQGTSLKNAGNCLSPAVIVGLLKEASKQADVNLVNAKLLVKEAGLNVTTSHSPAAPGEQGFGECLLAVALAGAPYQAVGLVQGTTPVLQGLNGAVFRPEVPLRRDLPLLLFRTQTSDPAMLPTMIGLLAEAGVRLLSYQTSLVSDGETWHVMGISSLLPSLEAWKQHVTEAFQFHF
UniProt P46020, sequence (P46020 whole entry, looked up): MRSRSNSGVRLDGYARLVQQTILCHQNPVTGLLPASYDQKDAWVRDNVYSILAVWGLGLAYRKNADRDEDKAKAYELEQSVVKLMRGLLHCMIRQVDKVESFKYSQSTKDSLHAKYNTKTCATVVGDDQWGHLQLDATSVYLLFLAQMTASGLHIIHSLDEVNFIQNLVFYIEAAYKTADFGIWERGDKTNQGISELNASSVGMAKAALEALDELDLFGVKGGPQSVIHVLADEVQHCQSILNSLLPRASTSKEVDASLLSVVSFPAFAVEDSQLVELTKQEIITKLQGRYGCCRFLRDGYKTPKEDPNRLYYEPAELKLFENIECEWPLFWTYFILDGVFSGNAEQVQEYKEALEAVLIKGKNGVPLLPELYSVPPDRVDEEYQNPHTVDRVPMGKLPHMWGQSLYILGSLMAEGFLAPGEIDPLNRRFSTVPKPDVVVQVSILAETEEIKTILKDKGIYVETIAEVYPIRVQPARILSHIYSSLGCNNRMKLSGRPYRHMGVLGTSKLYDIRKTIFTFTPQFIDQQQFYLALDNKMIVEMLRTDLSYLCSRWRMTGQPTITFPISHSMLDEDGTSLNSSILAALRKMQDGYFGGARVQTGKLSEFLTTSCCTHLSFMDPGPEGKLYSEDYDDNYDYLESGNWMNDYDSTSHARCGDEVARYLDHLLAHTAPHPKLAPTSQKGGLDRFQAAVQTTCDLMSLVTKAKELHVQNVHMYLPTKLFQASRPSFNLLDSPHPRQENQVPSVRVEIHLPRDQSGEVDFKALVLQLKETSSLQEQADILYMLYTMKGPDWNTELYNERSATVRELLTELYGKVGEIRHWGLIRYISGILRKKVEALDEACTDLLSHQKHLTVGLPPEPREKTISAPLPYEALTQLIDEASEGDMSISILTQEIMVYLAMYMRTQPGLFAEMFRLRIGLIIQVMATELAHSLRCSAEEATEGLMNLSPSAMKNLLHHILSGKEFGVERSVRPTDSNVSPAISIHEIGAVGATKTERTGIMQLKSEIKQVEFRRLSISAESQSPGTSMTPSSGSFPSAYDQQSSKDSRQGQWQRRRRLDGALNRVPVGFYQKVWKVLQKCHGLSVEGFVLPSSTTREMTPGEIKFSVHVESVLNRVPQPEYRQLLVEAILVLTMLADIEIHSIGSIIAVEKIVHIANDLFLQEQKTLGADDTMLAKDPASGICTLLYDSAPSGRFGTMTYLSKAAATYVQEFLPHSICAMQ
UniProt P14314, sequence (P14314 whole entry, looked up): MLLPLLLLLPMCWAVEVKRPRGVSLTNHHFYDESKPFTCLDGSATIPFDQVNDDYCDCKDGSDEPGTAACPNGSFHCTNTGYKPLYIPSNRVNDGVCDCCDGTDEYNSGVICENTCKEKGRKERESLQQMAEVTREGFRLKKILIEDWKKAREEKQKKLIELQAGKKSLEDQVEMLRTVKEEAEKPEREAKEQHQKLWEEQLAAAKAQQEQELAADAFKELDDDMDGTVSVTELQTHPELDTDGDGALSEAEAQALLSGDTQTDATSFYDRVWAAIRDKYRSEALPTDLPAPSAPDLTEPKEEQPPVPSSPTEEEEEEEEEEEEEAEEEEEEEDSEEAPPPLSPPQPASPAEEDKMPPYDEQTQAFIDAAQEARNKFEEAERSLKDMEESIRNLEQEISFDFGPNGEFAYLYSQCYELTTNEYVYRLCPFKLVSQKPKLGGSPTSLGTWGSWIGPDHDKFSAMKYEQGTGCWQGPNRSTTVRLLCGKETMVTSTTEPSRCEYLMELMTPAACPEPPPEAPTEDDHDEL
UniProt Q9Y6I8, sequence (Q9Y6I8 whole entry, looked up): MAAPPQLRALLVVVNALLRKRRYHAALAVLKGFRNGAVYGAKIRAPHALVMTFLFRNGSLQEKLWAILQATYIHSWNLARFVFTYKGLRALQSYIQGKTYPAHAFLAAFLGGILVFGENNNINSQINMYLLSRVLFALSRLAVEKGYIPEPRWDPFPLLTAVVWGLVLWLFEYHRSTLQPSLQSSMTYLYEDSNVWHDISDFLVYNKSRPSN

On to PRMT7 (UniProt Q9NVM4), for which the log2 fold change in test [1] is -0.017 (inactive); with vorinostat, -0.174 (inactive); with silmitasertib, -0.011 (inactive); in test [2] it was 0.04 (inactive); with entospletinib it was -0.018 (inactive).

Consider PHGDH (UniProt O43175), for which the log2 fold change in test [1] is 0.023 (inactive); with vorinostat, -0.939 (active); with silmitasertib, 0.031 (inactive); in test [2], 0.028 (inactive); with entospletinib, 0.016 (inactive).

For PIM1 isoform 2 (UniProt P11309), the log2 fold change in test [1] was 0.098 (inactive); in the test with vorinostat, -0.188 (inactive); in the test with silmitasertib, 0.212 (inactive); in test [2], 0.019 (inactive); with entospletinib, 0.008 (inactive).

For PPM1H (UniProt Q9ULR3), the log2 fold change in test [1] is -0.004 (inactive); with vorinostat it was 0.206 (inactive); with silmitasertib, -0.05 (inactive); in test [2], -0.045 (inactive); in the test with entospletinib, -0.002 (inactive).

Regarding PCBD2 (UniProt Q9H0N5), the log2 fold change is 0.008 (inactive) in test [1]; 0.034 (inactive) with vorinostat; 0.01 (inactive) with silmitasertib; -0.006 (inactive) in test [2]; 0.003 (inactive) with entospletinib.

In the case of PRKACA (UniProt P17612), the log2 fold change in test [1] is -0.114 (inactive); with vorinostat, 0.007 (inactive); with silmitasertib, -0.02 (inactive); in test [2], 0.033 (inactive); with entospletinib, 0.03 (inactive).

Regarding PFAS (UniProt O15067), the log2 fold change in test [1] is 0.029 (inactive); in the test with vorinostat, -0.272 (active); with silmitasertib it was 0.022 (inactive); in test [2], 0.031 (inactive); with entospletinib, 0.016 (inactive).

As to PRKD3 (UniProt O94806), the log2 fold change in test [1] was -0.116 (inactive); with vorinostat, -0.182 (inactive); with silmitasertib, 0.224 (inactive); in test [2] it was 0.076 (inactive); in the test with entospletinib it was 0.013 (inactive).

With PDPK1 (UniProt O15530), the log2 fold change was -0.056 (inactive) in test [1]; -0.246 (inactive) with vorinostat; 0.09 (inactive) in the test with silmitasertib; 0.004 (inactive) in test [2]; -0.007 (inactive) in the test with entospletinib.

As to PTPN1 (UniProt P18031), the log2 fold change is -0.005 (inactive) in test [1]; -0.29 (active) in the test with vorinostat; 0.04 (inactive) with silmitasertib; 0.012 (inactive) in test [2]; 0.048 (inactive) in the test with entospletinib.

In the case of PRKCB isoform 2 (UniProt P05771), the log2 fold change in test [1] is 0.046 (inactive); in the test with vorinostat, -0.145 (inactive); in the test with silmitasertib, 0.012 (inactive); in test [2], -0.164 (inactive); with entospletinib it was 0.004 (inactive).

Take POLD3 (UniProt Q15054): the log2 fold change in test [1] is 0.045 (inactive); with vorinostat, -0.335 (active); with silmitasertib, -0.02 (inactive); in test [2] it was -0.03 (inactive); in the test with entospletinib it was 0.011 (inactive).

As to PRKAR2A (UniProt P13861), the log2 fold change in test [1] was 0.005 (inactive); with vorinostat it was -0.037 (inactive); with silmitasertib, -0.008 (inactive); in test [2], -0.06 (inactive); with entospletinib, -0.035 (inactive).

Take PHACTR4 isoform 2 (UniProt Q8IZ21): the log2 fold change is 0.025 (inactive) in test [1]; 0.014 (inactive) with vorinostat; 0.01 (inactive) with silmitasertib; 0.009 (inactive) in test [2]; -0.024 (inactive) with entospletinib.

For POLR2F (UniProt P61218), the log2 fold change is -0.019 (inactive) in test [1]; 0.171 (inactive) with vorinostat; 0.008 (inactive) with silmitasertib; 0.027 (inactive) in test [2]; -0.086 (inactive) with entospletinib.

For the target PRKCSH (UniProt P14314), the log2 fold change in test [1] is 0.002 (inactive); with vorinostat it was 0.141 (inactive); in the test with silmitasertib, -0.015 (inactive); in test [2], -0.001 (inactive); with entospletinib, 0.001 (inactive).

For the target PPP4R2 (UniProt Q9NY27), the log2 fold change in test [1] is -0.007 (inactive); with vorinostat, -0.053 (inactive); in the test with silmitasertib, -0.016 (inactive); in test [2] it was 0.023 (inactive); in the test with entospletinib, -0.001 (inactive).

PCLAF (UniProt Q15004): the log2 fold change was 0.022 (inactive) in test [1]; -0.29 (active) with vorinostat; -0.029 (inactive) with silmitasertib; -0.025 (inactive) in test [2]; 0.009 (inactive) in the test with entospletinib.

With PHKA1 (UniProt P46020), the log2 fold change in test [1] is 0.002 (inactive); with vorinostat it was -0.223 (active); with silmitasertib, 0.184 (inactive); in test [2], -0.001 (inactive); with entospletinib it was -0.01 (inactive).

Turning to PICALM (UniProt Q13492), the log2 fold change is 0.02 (inactive) in test [1]; 0.048 (inactive) with vorinostat; 0.003 (inactive) with silmitasertib; -0.019 (inactive) in test [2]; -0.005 (inactive) with entospletinib.

Regarding PIK3CG (UniProt P48736), the log2 fold change was -0.111 (inactive) in test [1]; -0.037 (inactive) with vorinostat; 0.04 (inactive) in the test with silmitasertib; -0.027 (inactive) in test [2]; -0.073 (inactive) with entospletinib.

PWP1 (UniProt Q13610): the log2 fold change was -0.082 (inactive) in test [1]; 0.139 (inactive) with vorinostat; -0.033 (inactive) with silmitasertib; 0.022 (inactive) in test [2]; -0.003 (inactive) in the test with entospletinib.

For the target PDS5A (UniProt Q29RF7), the log2 fold change is -0.001 (inactive) in test [1]; -0.525 (active) with vorinostat; 0.073 (inactive) with silmitasertib; -0.01 (inactive) in test [2]; 0.047 (inactive) with entospletinib.

On to PXMP4 (UniProt Q9Y6I8), for which the log2 fold change is 0.038 (inactive) in test [1]; 0.295 (inactive) with vorinostat; 0.134 (inactive) with silmitasertib; 0.021 (inactive) in test [2]; -0.004 (inactive) with entospletinib.

The values are drawn from the supplement of paper PMC10849652.
